# Assay results taken from PubChem BioAssay (NCATS).
# Inconclusive results are not listed. Entries that show only a call come without a potency. The source made the active and inactive calls. Unless noted, the call rests on the fitted dose curve; in most records, active means well fitted curve in the direction sought with a large enough effect; inconclusive means small, poorly fitted or top-dose-only effect, or another doubt; inactive means no such curve, though single readings can be large; an effect the other way counts as inactive or inconclusive.
# What was measured:
# [1] = Validation of Assay for Modulators of Lamin A Splicing (AID 1459; active means well fitted curve in the direction sought with a large enough effect in the signal ratio; the % refers to the signal ratio;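 further: cells exposed to compound for two days before reading; ratio rise marks activators and ratio drop marks inhibitors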)
# Procedure, shortened: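 Splicing correction read as GFP (500-530 nm) over DsRed2 (575-640 nm) object intensity after 48 h compound exposure of reporter HeLa S3 clones (600 cells/well, 2% FBS medium); ancitabine and cycloheximide titrations, 0.5% DMSO as vehicle.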
# [2] = qHTS Assay for Lipid Storage Modulators (AID 1519; calls by dose curve); conditions: Drosophila S3 cells, BODIPY lipid droplet/cell ratio, laser cytometry, cells loaded with oleic acid
# Procedure, shortened: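 Cells seeded at 5,000 per well were treated with compounds over a concentration series and loaded with oleic acid (400 uM, as added). Lipid droplet fluorescence (488 nm excitation, 500-530 nm channel) was read by laser-scanning cytometry and normalized to 20 uM Triacsin C.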
# [3] = target: DNA repair nuclease/redox regulator APEX1 (Homo sapiens) (UniProt P27695); test: qHTS Validation Assay for Inhibitors of the Human Apurinic/apyrimidinic Endonuclease 1 (APE1) (AID 1705;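 further: TAMRA fluorescence gain over two minutes as APE1 cuts a quenched THF abasic duplex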)
# Procedure, shortened: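 Activity read as rising fluorescence (598 nm emission, 525 nm excitation) from incision of a TAMRA/BHQ-2 duplex carrying a THF abasic site (50 nM). Compound and enzyme sat 15 min at RT before substrate start; signal change between first and third 60-s reads.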
# [4] = Counterscreen for APE1 Inhibitors: Fluorescent Dye Displacement Validation Assay (AID 1707)
# Procedure, shortened: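 Assay buffer: Tris-HCl pH7.5 with 50mM NaCl, 2 mM MgCl2, 0.01% Tween-20. Dye 250 nM, duplex 50 nM final. Readout: decrease in ThO endpoint fluorescence, 480 nm excitation, 540 nm emission.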
# [5] = target: Endonuclease 4 (Escherichia coli (strain K12)) (UniProt P0A6C1); test: Counterscreen for APE1 Inhibitors: qHTS Validation Assay for Inhibitors of Endonuclease IV (AID 1708)
# Procedure, shortened: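 qHTS concentration-response format; LOPAC1280 tested under APE1-screen conditions. 2 nM enzyme, 15 min compound preincubation at RT, then 50 nM TAMRA/BHQ-2 abasic substrate; kinetic fluorescence read, three reads at 60 s intervals.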
# [6] = qHTS for differential inhibitors of proliferation of Plasmodium falciparum line 7G8 (AID 1815);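 further: parasite growth measured after three days of incubation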
# [7] = qHTS for differential inhibitors of proliferation of Plasmodium falciparum line GB4 (AID 1816); conditions: Potency: Plasmodium falciparum GB4 proliferation inhibition;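 further: parasite growth measured after 72 h incubation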
# [8] = qHTS for differential inhibitors of proliferation of Plasmodium falciparum line 3D7 (AID 1876);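 further: parasite growth measured after three days of culture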
# [9] = qHTS for differential inhibitors of proliferation of Plasmodium falciparum line D10 (AID 1877);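 further: parasites grown with compound for 72 h before DNA staining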
# [10] = qHTS for differential inhibitors of proliferation of Plasmodium falciparum line Dd2 (AID 1882); conditions: Potency: Plasmodium falciparum Dd2 proliferation inhibition; further: nearly all actives have a fitted effect of over 65% in size
# Procedure, shortened: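 Dd2-infected erythrocytes (0.3% parasitemia, 2.5% hematocrit final) incubated with compound 72 h at 37 C, 5% CO2; lysed with saponin/Triton buffer containing SYBR Green I, incubated overnight in the dark, then read by fluorescence (485/535 nm). Normalized to 0.29 uM artemisinin and DMSO.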
# [11] = qHTS for differential inhibitors of proliferation of Plasmodium falciparum line W2 (AID 1883); conditions: Potency: Plasmodium falciparum W2 proliferation inhibition;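 further: parasites grown with compound for 72 h before lysis and staining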
# [12] = qHTS for differential inhibitors of proliferation of Plasmodium falciparum line HB3 (AID 1886); conditions: Potency: Plasmodium falciparum HB3 proliferation inhibition;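 further: parasites grown with compound for 72 h before SYBR Green readout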
# [13] = qHTS Assay for Modulators of Human Peripheral Myelin Protein 22 (PMP22) Expression/Activity (AID 1967; active means well fitted curve in the direction sought with a large enough effect in the signal ratio; the % refers to the signal ratio)
# Procedure, shortened: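 Readout is the corrected green/red luminescence ratio after 24 h compound exposure, normalised to untreated cells (0%). Engineered MSC80 mouse Schwann cells express green luciferase from the mouse Pmp22 promoter and red luciferase from EF-alpha as internal control.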
# [14] = target: Ferritin light chain (Equus caballus) (UniProt P02791); test: qHTS Validation Assay for Identification of Novel General Anesthetics (AID 2323)
# Procedure, shortened: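 Competitive displacement of the profluorescent anesthetic 1-AMA (50% saturated, PBS) from 10 uM apoferritin, 10 min, room temperature. Activity is normalized 380/535 nm fluorescence; concentration-response fitted with a four-parameter Hill equation.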
# [15] = target: ATP-dependent DNA helicase Q1 (Homo sapiens) (UniProt P46063); test: qHTS Validation Assay for Inhibitors of RecQ-Like Dna Helicase 1 (RECQ1) (AID 2353)
# Procedure, shortened: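 50 nM RECQ1T1 preincubated 15 min with compound in Tris pH 8.0 buffer with MgCl2, DTT, Tween-20 and 2.5 ug/ml poly(dI-dC); started with 200 nM TAMRA/BHQ-2 forked duplex and 2 mM ATP. Unwinding read as fluorescence (525/598 nm), two reads 2 h apart.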
# [16] = target: RecQ-like DNA helicase BLM (Homo sapiens) (UniProt P54132); test: qHTS Validation Assay for Inhibitors of Bloom's syndrome helicase (BLM) (AID 2364)
# Procedure, shortened: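 Forked 20-bp duplex substrate (200 nM, TAMRA/BHQ-2) plus 2 mM ATP added after 15 min compound preincubation with 50 nM enzyme, pH 8.0, poly(dI-dC) 2.5 ug/ml. Strand separation followed by fluorescence (525/598 nm) over 2 h, normalized to enzyme-free and DMSO controls.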
# [17] = Validation screen for small molecules that induce DNA re-replication in MCF 10A normal breast cells (AID 463097); further: nearly all actives have a fitted effect of over 60% in size
# Procedure, shortened: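 Read-out is Hoechst total nuclear intensity by fluorescence scanning imager, flagging increased high-DNA-content nuclei. Compounds were incubated with MCF 10A cells for 48 hr (37 C, 5% CO2) before 40 min staining.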
# [18] = Quantitative high throughput screen for delayed death inhibitors of the malarial parasite plastid, 96 hour incubation (AID 488745);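 further: luciferase-expressing P. falciparum in erythrocytes at 2% hematocrit and 0.1% parasitemia; nearly all actives have a fitted effect of over 70% in size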
# Procedure, shortened: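 Infected erythrocytes were added to compound in Albumax-supplemented RPMI 1640 at 0.1% parasitemia and 2% hematocrit (final), incubated 96 h at 37 C under 5% CO2, then luciferase reagent was added and luminescence measured.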
# [19] = Quantitative high throughput screen for delayed death inhibitors of the malarial parasite plastid, 48 hour incubation (AID 488752); further: nearly all actives have a fitted effect of over 65% in size
# Procedure, shortened: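 Readout is firefly luciferase luminescence from a reporter integrated into the parasite genome, with lower signal taken as inhibited growth. Infected red cells (0.1% parasitemia, 2% hematocrit final) are cultured with compound for one 48 h cycle at 37 C.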
# [20] = target: M-phase phosphoprotein 8 (Homo sapiens) (UniProt Q99549); test: qHTS Validation Assay for Inhibitors for MPP8 Chromodomain Interactions with Methylated Histone Tails (AID 488949);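 further: AlphaScreen signal from MPP8 chromodomain bound to biotinylated H3K9me3 peptide; top concentration of the series differs between compounds; nearly all actives have a fitted effect of over 55% in size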
# Procedure, shortened: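 AlphaScreen proximity signal from streptavidin donor and Ni-chelate acceptor beads (10 ug/mL each) reported binding of MPP8 to trimethyl-K9 H3(1-18) peptide, both at 50 nM. The complex formed 30 min before a 30 min compound exposure at room temperature, in PBS pH 7.4.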
# [21] = target: Transient receptor potential cation channel subfamily V member 1 (Homo sapiens) (UniProt Q8NER1); test: HTS Assay for Compounds that Act as Enhancers of the Vanilloid Receptor 1 (AID 488979)
# Procedure, shortened: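 Calcium influx kinetics via Fluo-8 (480/520 nm) in TRPV1-expressing cells, 2000/well cultured overnight at 35.5C. Compound-alone read 3 min (agonist phase), followed by EC20 capsaicin challenge for 2 min (enhancer phase).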
# [22] = target: Thyrotropin receptor (Homo sapiens) (UniProt P16473); test: qHTS Assay for Antagonists of the Thyroid Stimulating Hormone Receptor (AID 488980)
# Procedure, shortened: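 Inhibition of cAMP raised by EC80 TSH (4 nM final) was read by HTRF, with lysate cAMP competing against cAMP-d2 for cryptate antibody after 30 min at room temperature. The cells were transfected HEK293 held in phosphodiesterase inhibitor RO 20-1724 at 70 uM.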
# [23] = target: Thyrotropin-releasing hormone receptor (Homo sapiens) (UniProt P34981); test: qHTS for Small Molecule Agonists and Allosteric Enhancers of Human TRH Receptor: Validation Screen for Agonists (AID 493127;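 active means calcium activation more than 3 SD above the typical response in the agonist read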;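 further: intracellular calcium rise by fluo-8 fluorescence before TRH EC20 addition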); conditions: TRH receptor agonist cell assay; at 2 µM; stronger effect = higher value
# Procedure, shortened: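 Cells 2000/well, 10% FCS, 18 h 33.5C/5% CO2 → fluo-8 Ca dye, RT 30 min–1.5 h → FDSS baseline 10 × 1 s → compound added → 230 cycles (1 s/cycle) agonist mode. TRH controls.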
# [24] = target: Galactokinase (Homo sapiens) (UniProt P51570); test: qHTS Validation Assay for Inhibitors of Human Galactokinase (GALK) (AID 493189)
# Procedure, shortened: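 Inhibition was measured as remaining ATP, detected by luciferase luminescence after a 1 h room-temperature reaction. Final conditions: 5 nM GALK, 100 uM galactose, 35 uM ATP, pH 8.0 HEPES buffer.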
# [25] = Validation screen for small molecules that induce DNA re-replication in SW480 colon adenocarcinoma cells (AID 504364)
# Procedure, shortened: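 250 cells/well; compound pinned in; 48 hr, 37 C, 5% CO2; Hoechst added, 40 min; nuclear fluorescence imaged, 405 ex / 500-530 em; re-replication scored as increase in high-intensity nuclei.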
# [26] = target: Voltage-gated inwardly rectifying potassium channel KCNH2 (Homo sapiens) (UniProt Q12809); test: qHTS Assay for Small Molecule Inhibitors of the Human hERG Channel Activity (AID 588834);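 further: top concentration of the series differs between compounds; lower thallium flux fluorescence means stronger hERG block; nearly all actives have a fitted effect of over 50% in size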
# Procedure, shortened: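 Kinetic FDSS fluorescence; U2OS + hERG BacMam (~100 virus particles/cell); FluxOR Tl+ flux; ~10 min cpd; AC50 (Hill).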
# [27] = tested on: Zika virus NS2B-NS3 protease; test: Primary screen GU AMC qHTS for Zika virus inhibitors (AID 1347154); further: nearly all actives have a fitted effect of over 70% in size
# Procedure, shortened: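 Fluorogenic AMC-substrate cleavage by noncovalent NS2B-NS3 protease complex (25 nM, pH 8.0 Tris buffer with Tween 20) followed for 15 minutes at room temperature (~20% conversion). Percent inhibition from ex340/em450 signal change, fitted by 4-parameter Hill equation.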
# [28] = Primary qHTS for small molecule stabilizers of the endoplasmic reticulum resident proteome: Secreted ER Calcium Modulated Protein (SERCaMP) assay (AID 1508630)
# Procedure, shortened: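 GLuc-SERCaMP-expressing SH-SY5Y cells, pretreated 16 h with compound, are challenged with thapsigargin to empty ER calcium stores; after 4 h, coelenterazine is added directly to the medium and luminescence is imaged.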
# Thyrotropin-releasing hormone receptor (Homo sapiens), sequence (P34981 whole entry, looked up): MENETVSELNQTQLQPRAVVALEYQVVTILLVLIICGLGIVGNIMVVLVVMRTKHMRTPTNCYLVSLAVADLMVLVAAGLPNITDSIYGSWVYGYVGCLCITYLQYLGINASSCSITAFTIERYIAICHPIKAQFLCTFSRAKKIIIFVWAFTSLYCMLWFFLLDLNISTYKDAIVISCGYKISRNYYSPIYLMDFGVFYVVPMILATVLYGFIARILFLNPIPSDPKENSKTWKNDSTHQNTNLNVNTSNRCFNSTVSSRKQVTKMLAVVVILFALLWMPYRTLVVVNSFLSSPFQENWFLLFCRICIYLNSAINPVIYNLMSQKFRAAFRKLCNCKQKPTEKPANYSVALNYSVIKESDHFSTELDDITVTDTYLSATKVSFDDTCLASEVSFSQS
# RecQ-like DNA helicase BLM (Homo sapiens), sequence (P54132 whole entry, looked up): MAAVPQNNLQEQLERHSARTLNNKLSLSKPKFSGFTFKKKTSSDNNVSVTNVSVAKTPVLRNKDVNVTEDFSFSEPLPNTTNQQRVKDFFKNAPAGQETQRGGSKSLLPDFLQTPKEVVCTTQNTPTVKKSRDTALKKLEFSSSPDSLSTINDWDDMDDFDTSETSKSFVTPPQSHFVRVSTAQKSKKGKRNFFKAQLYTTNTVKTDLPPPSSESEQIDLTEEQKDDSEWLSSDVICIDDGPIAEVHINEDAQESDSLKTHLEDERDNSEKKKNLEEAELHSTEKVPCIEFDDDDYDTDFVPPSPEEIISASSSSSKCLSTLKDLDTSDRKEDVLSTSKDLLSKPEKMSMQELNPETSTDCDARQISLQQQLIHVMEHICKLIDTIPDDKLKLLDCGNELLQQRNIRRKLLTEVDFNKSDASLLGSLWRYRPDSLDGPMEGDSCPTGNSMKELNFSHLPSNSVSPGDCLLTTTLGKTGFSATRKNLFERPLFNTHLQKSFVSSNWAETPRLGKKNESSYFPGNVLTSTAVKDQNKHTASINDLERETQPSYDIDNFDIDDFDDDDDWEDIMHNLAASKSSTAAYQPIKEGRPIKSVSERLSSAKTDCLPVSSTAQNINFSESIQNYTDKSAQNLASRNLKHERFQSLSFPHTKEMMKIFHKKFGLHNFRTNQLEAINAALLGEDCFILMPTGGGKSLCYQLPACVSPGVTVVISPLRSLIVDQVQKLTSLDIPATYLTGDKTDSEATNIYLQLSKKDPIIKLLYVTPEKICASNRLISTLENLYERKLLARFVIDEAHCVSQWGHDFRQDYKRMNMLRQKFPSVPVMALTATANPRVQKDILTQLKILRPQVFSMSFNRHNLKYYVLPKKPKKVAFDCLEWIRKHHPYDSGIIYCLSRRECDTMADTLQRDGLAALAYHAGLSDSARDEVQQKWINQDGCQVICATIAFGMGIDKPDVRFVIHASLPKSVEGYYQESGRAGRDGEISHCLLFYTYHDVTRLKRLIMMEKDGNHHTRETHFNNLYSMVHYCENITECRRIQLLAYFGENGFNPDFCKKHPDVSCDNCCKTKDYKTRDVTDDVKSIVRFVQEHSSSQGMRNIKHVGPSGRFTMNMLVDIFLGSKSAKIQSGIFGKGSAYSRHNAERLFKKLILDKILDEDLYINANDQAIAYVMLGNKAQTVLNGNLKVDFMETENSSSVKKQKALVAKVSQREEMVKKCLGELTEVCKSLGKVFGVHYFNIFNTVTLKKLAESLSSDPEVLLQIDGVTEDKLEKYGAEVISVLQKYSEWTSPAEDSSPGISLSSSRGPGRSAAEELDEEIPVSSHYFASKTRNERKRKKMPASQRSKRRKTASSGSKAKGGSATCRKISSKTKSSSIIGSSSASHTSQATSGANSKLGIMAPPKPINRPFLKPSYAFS
# DNA repair nuclease/redox regulator APEX1 (Homo sapiens), sequence (P27695 whole entry, looked up): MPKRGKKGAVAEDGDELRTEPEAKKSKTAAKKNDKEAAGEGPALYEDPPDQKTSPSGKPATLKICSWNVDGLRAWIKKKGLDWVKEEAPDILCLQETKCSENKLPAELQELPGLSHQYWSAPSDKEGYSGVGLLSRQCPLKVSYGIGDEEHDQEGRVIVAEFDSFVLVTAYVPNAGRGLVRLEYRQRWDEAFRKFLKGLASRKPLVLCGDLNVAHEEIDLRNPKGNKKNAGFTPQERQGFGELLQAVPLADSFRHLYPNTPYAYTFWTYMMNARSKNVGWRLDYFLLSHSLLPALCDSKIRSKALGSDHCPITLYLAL
# Thyrotropin receptor (Homo sapiens), sequence (P16473 whole entry, looked up): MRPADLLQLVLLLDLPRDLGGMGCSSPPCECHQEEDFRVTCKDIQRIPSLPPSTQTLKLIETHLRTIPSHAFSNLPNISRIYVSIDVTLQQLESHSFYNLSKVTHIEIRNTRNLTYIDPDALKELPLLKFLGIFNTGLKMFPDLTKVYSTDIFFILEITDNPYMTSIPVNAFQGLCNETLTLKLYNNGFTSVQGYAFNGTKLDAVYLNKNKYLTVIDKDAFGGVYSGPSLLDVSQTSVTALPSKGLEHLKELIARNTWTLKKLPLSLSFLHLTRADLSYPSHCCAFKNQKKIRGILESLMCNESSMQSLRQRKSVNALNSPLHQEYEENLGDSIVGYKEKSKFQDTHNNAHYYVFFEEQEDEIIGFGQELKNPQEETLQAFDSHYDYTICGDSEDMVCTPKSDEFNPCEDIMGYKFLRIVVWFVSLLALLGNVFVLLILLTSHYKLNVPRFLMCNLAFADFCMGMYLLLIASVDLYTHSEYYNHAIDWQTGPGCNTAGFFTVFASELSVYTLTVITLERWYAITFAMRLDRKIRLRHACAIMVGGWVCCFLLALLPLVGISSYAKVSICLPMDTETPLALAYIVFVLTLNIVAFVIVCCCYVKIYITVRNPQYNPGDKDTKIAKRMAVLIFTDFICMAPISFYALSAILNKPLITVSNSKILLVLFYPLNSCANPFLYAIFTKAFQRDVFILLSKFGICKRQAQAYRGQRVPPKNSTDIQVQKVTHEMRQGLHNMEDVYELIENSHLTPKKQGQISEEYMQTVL
# M-phase phosphoprotein 8 (Homo sapiens), sequence (Q99549 whole entry, looked up): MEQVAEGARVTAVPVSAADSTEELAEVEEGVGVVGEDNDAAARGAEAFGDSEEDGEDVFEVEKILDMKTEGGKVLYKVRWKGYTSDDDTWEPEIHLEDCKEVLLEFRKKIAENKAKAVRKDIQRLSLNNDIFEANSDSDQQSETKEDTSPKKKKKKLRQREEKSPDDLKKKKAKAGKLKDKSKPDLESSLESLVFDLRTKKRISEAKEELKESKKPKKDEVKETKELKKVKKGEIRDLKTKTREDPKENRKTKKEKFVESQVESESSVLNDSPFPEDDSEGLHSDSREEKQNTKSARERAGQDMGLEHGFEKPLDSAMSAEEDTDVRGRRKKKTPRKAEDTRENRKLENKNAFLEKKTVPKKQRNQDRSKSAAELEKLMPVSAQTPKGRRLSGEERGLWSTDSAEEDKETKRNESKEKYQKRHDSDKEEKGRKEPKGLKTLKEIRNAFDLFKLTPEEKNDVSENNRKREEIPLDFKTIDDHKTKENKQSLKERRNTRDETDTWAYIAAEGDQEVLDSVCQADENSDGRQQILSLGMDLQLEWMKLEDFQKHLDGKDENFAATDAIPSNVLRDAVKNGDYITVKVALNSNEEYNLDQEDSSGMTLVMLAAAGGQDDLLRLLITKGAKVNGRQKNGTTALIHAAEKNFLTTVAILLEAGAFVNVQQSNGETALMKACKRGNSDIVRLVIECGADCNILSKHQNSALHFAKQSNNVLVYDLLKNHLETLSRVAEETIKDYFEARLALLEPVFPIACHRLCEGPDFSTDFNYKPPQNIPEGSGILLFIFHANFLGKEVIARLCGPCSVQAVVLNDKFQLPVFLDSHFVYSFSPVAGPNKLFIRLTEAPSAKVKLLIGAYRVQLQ
# ATP-dependent DNA helicase Q1 (Homo sapiens), sequence (P46063 whole entry, looked up): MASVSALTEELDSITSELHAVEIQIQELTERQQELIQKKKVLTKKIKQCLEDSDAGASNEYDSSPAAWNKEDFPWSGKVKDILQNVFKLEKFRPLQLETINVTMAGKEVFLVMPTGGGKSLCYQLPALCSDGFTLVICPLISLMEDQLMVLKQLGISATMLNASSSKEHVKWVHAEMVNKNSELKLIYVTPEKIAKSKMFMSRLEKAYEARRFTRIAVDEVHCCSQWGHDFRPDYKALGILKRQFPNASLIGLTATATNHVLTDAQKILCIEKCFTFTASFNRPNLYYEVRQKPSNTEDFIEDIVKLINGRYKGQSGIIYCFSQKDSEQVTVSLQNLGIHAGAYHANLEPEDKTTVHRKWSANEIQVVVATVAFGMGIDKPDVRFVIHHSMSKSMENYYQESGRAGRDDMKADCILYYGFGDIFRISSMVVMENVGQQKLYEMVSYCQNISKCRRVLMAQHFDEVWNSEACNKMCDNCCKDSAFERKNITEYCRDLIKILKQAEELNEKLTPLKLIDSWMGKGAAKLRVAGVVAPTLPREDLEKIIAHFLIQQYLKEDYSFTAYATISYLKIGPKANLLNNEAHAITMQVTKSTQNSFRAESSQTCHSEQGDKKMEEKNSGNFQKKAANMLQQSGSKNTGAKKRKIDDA
# Ferritin light chain (Equus caballus), sequence (P02791 2-175 limits assumed): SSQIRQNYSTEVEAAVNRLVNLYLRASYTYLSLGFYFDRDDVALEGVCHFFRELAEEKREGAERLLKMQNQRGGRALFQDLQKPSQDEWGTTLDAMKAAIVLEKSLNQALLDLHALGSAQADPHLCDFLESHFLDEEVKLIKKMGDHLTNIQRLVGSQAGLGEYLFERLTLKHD
# Galactokinase (Homo sapiens), sequence (P51570 whole entry, looked up): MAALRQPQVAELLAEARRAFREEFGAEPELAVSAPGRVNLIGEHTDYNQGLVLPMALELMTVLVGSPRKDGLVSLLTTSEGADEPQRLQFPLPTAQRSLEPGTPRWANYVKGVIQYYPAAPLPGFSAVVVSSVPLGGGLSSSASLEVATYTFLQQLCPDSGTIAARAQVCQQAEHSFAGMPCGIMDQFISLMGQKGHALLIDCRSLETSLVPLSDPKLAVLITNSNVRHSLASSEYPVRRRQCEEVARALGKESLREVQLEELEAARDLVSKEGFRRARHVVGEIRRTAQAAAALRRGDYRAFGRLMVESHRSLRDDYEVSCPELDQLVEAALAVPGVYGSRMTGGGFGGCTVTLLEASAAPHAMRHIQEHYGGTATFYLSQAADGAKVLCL
smiles,measurement,setting,value
NC(CCC(=O)NCS(=O)(=O)O)C(=O)O (stereo not given),outcome,[1],inactive
same,"activity change, negative = inhibition",[2]; at 57.5 µM (top of the series),1.69% (inactive)
same,max response,[2]; measured here: cell count channel max response,45.8%
same,max response,[2]; measured here: lipid channel max response,46.4%
same,Potency,[3],inactive
same,Potency,[4],inactive
same,Potency,[5],inactive
same,Potency,[6],inactive
same,Potency,[7],inactive
same,Potency,[8],inactive
same,Potency,[9],inactive
same,Potency,[10],inactive
same,Potency,[11],inactive
same,Potency,[12],inactive
same,outcome,[13],inactive
same,outcome,[14],inactive
same,Potency,[15],inactive
same,Potency,[16],inactive
same,Potency,[17],inactive
same,Potency,[18],inactive
same,Potency,[19],inactive
same,Potency,[20],inactive
same,outcome,[21],inactive
same,outcome,[22],inactive
same,activation,[23],1.56% (inactive)
same,outcome,[24],inactive
same,outcome,[25],inactive
same,Potency,[26],inactive
same,Potency,[27],inactive
same,Potency,[28],inactive
